Compound activity: PubChem BioAssay, several laboratories
The full list was thinned out, with hits kept by preference.
PLAP act – activates human placental alkaline phosphatase | activation fold at 20 µM | purified PLAP enzyme, luminescent substrate read-out; stronger effect = higher value | P05187 | actives 1.2% (n = 96,000); in the data active = activation fold above about 2
hDAT+cocaine – human DAT dopamine uptake with cocaine, either direction | LLC-PK1 hDAT cells, [14C]-dopamine uptake with cocaine IC80; actives deviate in either direction | B-score at 10 µM | actives 1.3% (n = 110,000);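 active = Z score or B-score, a plate-position-corrected score, falls beyond the plate's 99.7% confidence bounds, in either direction; inactive = both scores lie inside the 99.7% bounds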
TNAP act mid DEA – human TNAP activation, intermediate phosphate acceptor | purified TNAP, CDP-star luminescence, 100 mM DEA, 30 min; stronger effect = higher value; scale: 0 levamisole-inhibited, 1 vehicle-only enzyme | activation factor at 20 µM | 64,000 tested, under 10 active | AID 813;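 active = activation factor of at least 2 at 20 µM, relative to controls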
HePTP inh – inhibitors of human HePTP phosphatase; P35236; recombinant HePTP phosphatase activity, OD absorbance; inhibition, % at 20 µM; actives 0.64% (n = 110,000); in the data active = inhibition above about 50%
D1 allo mod – D1 dopamine receptor (human) allosteric modulation. B-score at 10 µM. actives 5.9% (n = 58,000). HEK293 D1, CRE-luciferase, dopamine EC30 potentiation; actives deviate in either direction;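 active = luminescence count or its row- and column-corrected plate score outside the 99.7% band of the plate's sample wells, on either side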
Target sequence (P21728 whole entry, looked up): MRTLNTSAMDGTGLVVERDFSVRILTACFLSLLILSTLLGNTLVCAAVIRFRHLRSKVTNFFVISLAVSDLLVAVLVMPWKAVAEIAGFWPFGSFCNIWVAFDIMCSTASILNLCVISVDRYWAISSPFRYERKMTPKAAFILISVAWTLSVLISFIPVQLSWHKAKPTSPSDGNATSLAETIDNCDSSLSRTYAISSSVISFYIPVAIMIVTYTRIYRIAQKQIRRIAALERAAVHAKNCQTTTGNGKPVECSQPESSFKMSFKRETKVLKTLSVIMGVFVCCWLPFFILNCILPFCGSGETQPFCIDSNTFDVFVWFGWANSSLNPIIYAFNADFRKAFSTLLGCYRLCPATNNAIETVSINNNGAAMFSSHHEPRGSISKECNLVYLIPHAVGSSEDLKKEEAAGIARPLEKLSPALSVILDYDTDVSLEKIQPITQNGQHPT
Candida biofilm – kills Candida albicans biofilms. C. albicans biofilm + clotrimazole, Alamar Blue. inhibition, % at 6 µM. actives 0.14% (n = 85,000). AID 834;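 active = inhibition above 20%; inactive = inhibition below 20%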;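 also: preformed 24 hr biofilms exposed to compound for 48 hr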
Each line names hits and unclear results; the compound was inactive in the other large screens.

Cc1ccc2cc3cc(C(=O)N(C)C4CCCCC4)oc3nc2c1	D1 allo mod -3.5 (no result: PLAP act, hDAT+cocaine)
COc1ccccc1NC(=O)N(Cc1ccco1)Cc1cc2cc(C)cc(C)c2[nH]c1=O	none
Cc1nn(C)cc1CN(C)C(=O)c1nn2c(c1Cl)NC(c1cccs1)CC2C(F)(F)F (stereo not drawn)	hDAT+cocaine 3.5
COc1ccc(/C=C2\SC(N3CCC(C)CC3)=NC2=O)c(OC)c1	none (no result: PLAP act, hDAT+cocaine, TNAP act mid DEA, D1 allo mod, Candida biofilm)
O=C(Nc1ccccc1Cl)N1CCN(c2ccc3nnc(-c4ccc(F)cc4)n3n2)CC1	none (no result: hDAT+cocaine, Candida biofilm)
CCOC(=O)c1cc2nc(-c3ccccc3)cc(C)n2n1	none (no result: PLAP act, hDAT+cocaine, TNAP act mid DEA, D1 allo mod, Candida biofilm)
Cc1ccc(S(=O)(=O)N(C)Cc2ccc(-c3nnc4n3CCC4)cc2)cc1	hDAT+cocaine 2.2
Clc1ccc(CSc2nnc(-c3ccccc3)o2)c(Cl)c1	none (no result: PLAP act, hDAT+cocaine, TNAP act mid DEA, D1 allo mod, Candida biofilm)
CCn1c2ccccc2c2cc(NC(=O)c3cccnc3)ccc21	none (no result: PLAP act, hDAT+cocaine, TNAP act mid DEA, D1 allo mod, Candida biofilm)
CCOC(=O)/C(C#N)=C/Nc1ccccc1OC	hDAT+cocaine -8.2 (no result: TNAP act mid DEA, HePTP inh, D1 allo mod, Candida biofilm)
O=[N+]([O-])c1ccc(OCC(O)CNc2ccccc2)cc1 (stereo not drawn)	none (no result: PLAP act, hDAT+cocaine, TNAP act mid DEA, D1 allo mod, Candida biofilm)
C=CCN1C(=O)/C(=C\c2ccc([N+](=O)[O-])o2)C(=O)NC1=S	HePTP inh 103 (no result: PLAP act, hDAT+cocaine, TNAP act mid DEA, D1 allo mod, Candida biofilm)
C=CCN1C(=O)/C(=C\c2ccc(-c3ccc([N+](=O)[O-])cc3Br)o2)C(=O)NC1=S	HePTP inh 98 (no result: PLAP act, hDAT+cocaine, TNAP act mid DEA, D1 allo mod, Candida biofilm)
Cc1cc(C)nc(NC(N)=NC2CCCCCC2)n1	none (no result: PLAP act, hDAT+cocaine, TNAP act mid DEA, D1 allo mod, Candida biofilm)
CCC(=O)Nc1ccc2oc(-c3cccc(C)c3)nc2c1	D1 allo mod -3.4
CCCn1nc2cc(C(=O)NCc3ccc(OC(F)(F)F)cc3)ccc2c1OCC	none (no result: TNAP act mid DEA, HePTP inh, D1 allo mod, Candida biofilm)
CCOC(=O)CNC(=O)c1sc2ncnc(N3CCc4ccccc4C3)c2c1C	none (no result: TNAP act mid DEA, HePTP inh, D1 allo mod)
Cc1cc(C)c(-c2cc(C(=O)Nc3c(C)n(C)n(-c4ccccc4)c3=O)[nH]n2)c(O)c1	PLAP act 2.2
Cc1ccc(C2C3CN(C(C)C)CC=C3C(C#N)=C(N)C2(C#N)C#N)cc1 (stereo not drawn)	D1 allo mod -3.1 (no result: hDAT+cocaine, Candida biofilm)
CCCCNC(=O)c1sc2ncnc(N3CCc4ccccc4C3)c2c1C	hDAT+cocaine 4.2 (no result: TNAP act mid DEA, HePTP inh, D1 allo mod)
O=C(Nc1cccc(O)c1)c1cccc(NC(=O)c2ccc(Cl)c(Cl)c2)c1	none (no result: PLAP act, hDAT+cocaine, TNAP act mid DEA, D1 allo mod, Candida biofilm)
O=C(C[n+]1cc2ccccc2c2ccccc21)c1ccccc1	none (no result: PLAP act, TNAP act mid DEA, HePTP inh, D1 allo mod, Candida biofilm)
COCCNC(=O)C1CCC(Cn2c(=S)[nH]c3ccccc3c2=O)CC1 (stereo not drawn)	hDAT+cocaine -7.6
COc1ccccc1/C=C1/SC(=S)N(CCC(=O)N2c3ccccc3Sc3ccccc32)C1=O	none (no result: PLAP act, hDAT+cocaine, TNAP act mid DEA, D1 allo mod, Candida biofilm)
CC(=O)O/N=C1\CCCc2c1[nH]c1ccccc21	none (no result: PLAP act, hDAT+cocaine, TNAP act mid DEA, D1 allo mod, Candida biofilm)
N#C/C(=C/c1ccc(Cl)cc1)C(=O)Nc1ccc(O)cc1	none (no result: PLAP act, hDAT+cocaine, TNAP act mid DEA, D1 allo mod, Candida biofilm)
O=c1[nH]c(Nc2nc3ccccc3o2)nc2c1CCCC2	D1 allo mod -6.4
Cc1ccc(-c2nnc(NC3CCCCC3)c3ccccc23)cc1S(=O)(=O)N1CCN(C)CC1	hDAT+cocaine 1.9 (no result: TNAP act mid DEA, HePTP inh, D1 allo mod)
O=c1/c(=C\c2cn[nH]c2-c2ccccc2)sc2nc3ccccc3n12	HePTP inh 50 (no result: PLAP act, hDAT+cocaine, TNAP act mid DEA, D1 allo mod, Candida biofilm)
CCCCNS(=O)(=O)c1ccc2nc(SCC(=O)c3ccccc3OC)[nH]c2c1	PLAP act 2.2 (no result: TNAP act mid DEA, HePTP inh, D1 allo mod)
O=[N+]([O-])c1ccccc1N[C@H]1O[C@H](CO)[C@@H](O)[C@@H]1O	none (no result: PLAP act, hDAT+cocaine, TNAP act mid DEA, D1 allo mod, Candida biofilm)
O=C(NC(CSCc1ccccc1)C(=O)N/N=C/c1ccc(O)cc1O)c1ccc([N+](=O)[O-])cc1 (stereo not drawn)	PLAP act 2.7 (no result: TNAP act mid DEA, HePTP inh, D1 allo mod)
COc1cc(OC)cc(-c2nnc(Nc3nc4c(F)cccc4s3)o2)c1	PLAP act 2.6
N/C(=N\OC(=O)c1ccccc1[N+](=O)[O-])c1ccc(Cl)cc1	none (no result: PLAP act, hDAT+cocaine, TNAP act mid DEA, D1 allo mod, Candida biofilm)
C=CCN1C(=O)/C(=C\c2ccc(-c3ccc([N+](=O)[O-])cc3C)o2)C(=O)NC1=S	HePTP inh 103 (no result: PLAP act, hDAT+cocaine, TNAP act mid DEA, D1 allo mod, Candida biofilm)
COc1ccc(C(=O)N2CCN(c3ccc(C)cc3C)CC2)cc1OC	none
O=C(O)c1ccccc1SC1CC(=O)N(c2ccc(F)cc2)C1=O (stereo not drawn)	none (no result: PLAP act, hDAT+cocaine, TNAP act mid DEA, D1 allo mod, Candida biofilm)
C/C(=N\NC(=O)c1cc(C23CC4CC(CC(C4)C2)C3)[nH]n1)c1ccc(N)cc1	none (no result: PLAP act, hDAT+cocaine, TNAP act mid DEA, D1 allo mod, Candida biofilm)
Cc1ccc(-c2nc3cc(NC(=O)C(C)C)ccc3o2)cc1	PLAP act 2.5, D1 allo mod -2.4
COc1ccc(C(=O)Nc2ccc3nn(-c4ccc(F)cc4)nc3c2)cc1Cl	none (no result: PLAP act, hDAT+cocaine, TNAP act mid DEA, D1 allo mod, Candida biofilm)
CC12CCC(c3c(C(=O)O)nn(-c4ccccc4)c31)C2(C)C (stereo not drawn)	none
